Screening data from PubChem.
The list is not random: actives were taken first. Their share in the collection is about 21%.
Cycloheximide cs = affects cycloheximide protein synthesis inhibition readout, counter-screen | actives 12% (n = 300,000) | max response, % | cell reporter, cycloheximide protein synthesis inhibition counterscreen; in the data active = max response mostly above about 13%, no sharp cut-off; inactive = mostly below about 14%; also: read at 38.3 µM for the half of the compounds with a filed dose; 0% is about no effect
Pf growth 96h = P. falciparum growth inhibition at 96 hour, primary screen for plastid delayed-death inhibitors. P. falciparum luciferase reporter growth, 96 h. Potency, µM (titrated, usually from 28.7 µM), for inactives: at the top dose activity change, negative = inhibition, usual class: inhibitors. actives 6.9% (n = 320,000); also: potency is read from the fitted curve at half-maximal effect; % is scaled to controls: 0 for no effect and ±100 for the full control effect
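Delayed-death screen, second-generation endpoint: infected erythrocytes, 2% hematocrit, 0.05% parasitemia final; 96 hours at 37 C, 5% CO2; luciferase detection reagent; luminescence decrease equals reduced growth.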
NS1 function inh = blocks influenza NS1 protein function. Potency, µM (series often up to 46.1 µM), for inactives: at the highest dose activity, positive = more growth. actives 0.4% (n = 270,000); calls by dose curve; also: potency is read from the fitted curve at half-maximal effect; actives are rising curves; nearly all actives have a fitted effect of over 50% in size
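Growth recovery, yeast-based: influenza A NS1 expressed in S. cerevisiae causes slow growth, and suppressors are detected by OD600. The parent strain without NS1 is used as positive control.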
Pf growth 48h = P. falciparum growth inhibition at 48 hours (one generation); P. falciparum luciferase growth in erythrocytes, 48 h; Potency, µM (titrated, usually from 28.7 µM), without a hit: at the highest dose activity change, negative = inhibition, usual class: inhibitors; actives 5.9% (n = 310,000); AID 504832; also: potency is read from the fitted curve at half-maximal effect; % is scaled to controls: 0 for no effect and ±100 for the full control effect
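Luciferase-expressing parasites in RBCs, 2% Hct / 0.1% parasitemia final; RPMI 1640 + 0.5% Albumax; 37 C, 5% CO2, one generation; luminescence read-out, lower signal = inhibition.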
Sm TGR block = blocks Schistosoma mansoni thioredoxin glutathione reductase | Q962Y6 | purified TGR, DTNB reduction, TNB absorbance 405 nm | Potency, µM (doses to about 114 µM), for the others: at the highest dose activity change, negative = inhibition, actives largely listed as inhibitors | actives 3% (n = 360,000); also: potency is read from the fitted curve at half-maximal effect; % is scaled to controls: 0 for no effect and ±100 for the full control effect; nearly all actives have a fitted effect of over 60% in size
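TGR 20 nM + NADPH 100 uM (dispensed conc.), cpd preinc 15 min RT; start with NADPH (500 uM addition) then DTNB (15 mM addition). Kinetic TNB absorbance, 405 nm filter. Four-parameter Hill fit across titration.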
Shiga toxin inh = Shiga toxin inhibition. Vero cells, Shiga toxin protein synthesis inhibition reporter. inhibition, % at 38.7 µM. actives 9.2% (n = 290,000); in the data active = inhibition mostly above about 28%, no sharp cut-off; inactive = mostly below about 43%; also: 0% is about no effect
* hit, by the source's call; ? = inconclusive; nt = no result given; [ ] = remark or other dose. Unless noted, calls follow the shape of the dose curve; as a rule, active = well fitted curve in the direction sought with a large enough effect; inconclusive = small, poorly fitted or top-dose-only effect, or another doubt; inactive = no such curve, though single readings can be large; an effect the other way counts as inactive or inconclusive.

SMILES	Cycloheximide cs	Pf growth 96h	NS1 function inh	Pf growth 48h	Sm TGR block	Shiga toxin inh
Cc1cc(C(=O)N/N=C/c2ccc[nH]2)n[nH]1	16*	50%	-5%	84%	-1%	36*
CC1CCN(C(=O)Cn2c3ccccc3c3nc4n(c(=O)c32)CCCS4)CC1	-3	6%	-1%	-10%	-16%	2
CC(OC(=O)c1cn(-c2ccccc2)nc1-c1cccnc1)C(N)=O (stereo unspecified)	12	71%	nt	38%	6%	-4
Cc1cccc(OCC(=O)Nc2c(C(=O)N3CCN(c4ccccc4)CC3)oc3ccccc23)c1	nt	nt	nt	nt	7%	nt
COc1ccc2occ(C(=O)c3coc4ccc(O)c(CN(C)C)c34)c2c1	4	nt	-4%	8.3µM*	2%	31
CC1Oc2ccccc2N(CC(=O)c2ccccc2)C1=O (stereo unspecified)	23*	?	?	-35%	-19%	27
CCC(C)NC(=O)C1CCC(CNS(=O)(=O)c2ccccc2)CC1 (stereo unspecified)	-3	0%	-2%	5%	11%	-3
COC(=O)c1cc2sccc2n1CC(=O)N1CCCc2ccccc21	-1	?	-12%	?	-16%	25
Cc1ccc2nc(-c3cccc(N)c3)oc2c1	10	nt	-3%	147%	6%	7
O=C(c1cc(-c2ccc(Br)cc2)on1)N1CCCCCC1	35*	-16%	1%	221%	-2%	80*
COc1ccc(C(=O)NCc2nnc(SCC(=O)Nc3cc(C)cc(C)c3)o2)cc1OC	5	74%	-3%	2%	-8%	-6
CCN(c1ccccc1)S(=O)(=O)c1ccc(Cl)c(NC(=O)CSc2nncs2)c1	1	?	-4%	2%	-8%	-6
O=S(=O)(c1ccc(F)c(Cl)c1)N1CCN(C/C=C/c2ccccc2)CC1	nt	?	nt	?	-2%	nt
CCCSCCCNC(=O)c1ccc(Cn2c(=O)c3cccn3c3cccnc32)cc1	nt	nt	nt	nt	2%	nt
CSc1ccccc1OCc1cc(C(=O)N2CCN(c3ccccc3)CC2C)no1 (stereo unspecified)	57*	-16%	?	?	14%	99*
C=C(C)CNC(=S)N/N=C1\CCCCc2ccccc21	4	15µM*	-27%	?	-2%	-4
Cc1cc(C(=O)CN2C(=O)C(=O)N(Cc3ccco3)C2=O)c(C)n1CCc1ccccc1	nt	-3%	nt	-13%	3%	nt
CCCCNc1nc2c(c(=O)n(Cc3ccccc3)c(=O)n2C)n1C	1	143%	5%	?	8%	-2
CCc1ccc(C(=O)CSc2nc(C)cc(=O)[nH]2)cc1	32*	-20%	2%	7%	11%	49*
COc1ccc(Cl)cc1NC(=O)c1cc2c(s1)-c1ccccc1OC2	nt	nt	nt	nt	6%	nt
COC1(NC(=O)c2ccccc2)C(C)=CC(=O)C=C1C	8	0%	nt	60%	25µM*	-5
Cc1ccc(-c2nc3ccc(NS(=O)(=O)c4ccccc4)cc3[nH]2)o1	66*	97%	5%	nt	35µM*	130*
CCC(C(=O)n1cccc1C#N)c1ccccc1C (stereo unspecified)	nt	19%	nt	24%	50µM*	nt
Cc1ccsc1/C=N/Nc1ccc(F)cc1F	44*	?	-7%	?	-1%	91*
O=C(Cn1c(=O)nc(-c2ccccc2)c2ccccc21)NCCc1ccccc1	nt	nt	nt	nt	2%	nt
SMILES	Cycloheximide cs	Pf growth 96h	NS1 function inh	Pf growth 48h	Sm TGR block	Shiga toxin inh
O=C(N/N=C/C=N/NC(=O)c1ccco1)c1ccco1	12	-14%	-49%	-9%	-1%	-10
Cc1cccnc1NC(=O)CSc1nnc(CNC(=O)c2cccc([N+](=O)[O-])c2)n1C	-2	?	3%	2%	-2%	-11
Cc1cccc(-n2nnc(C(=O)Nc3ccc(F)cc3)c2N)c1	51*	10%	-9%	146%	1%	79*
CCOC(=O)C1CCN(C(=S)NC2CC3C=CC2C3)CC1 (stereo unspecified)	7	0%	-5%	46%	-6%	-1
CCOC(=O)c1sc2nc(SCC(=O)NCc3ccco3)n(Cc3ccccc3)c(=O)c2c1C	-1	78%	7%	-7%	-4%	10
COc1ccc2nc(NC(=O)Nc3ccccc3OC)sc2c1	49*	-64%	6%	-26%	2%	102*
CC(=O)Nc1sc(N/N=C/c2ccccc2)nc1-c1ccc(C)cc1	18*	?	8%	7.4µM*	8%	31
Cc1ccc(NCC(=O)c2ccc([N+](=O)[O-])cc2)cc1	43*	?	nt	?	16µM*	85*
CC(C)(C)C(=O)Nc1ccc(N2CCCC2)cc1	8	?	13%	?	0%	-14
O=c1c2[nH]c3ccccc3c2nc2n1CCCS2	38*	?	nt	67%	22%	74*
COc1ccc(CNC(=O)CCC2N=C3c4ccccc4N=C(SCC(=O)NCC4CCCO4)N3C2=O)cc1 (stereo unspecified)	-1	13µM*	5%	?	1%	-1
CSc1ccc(CC2C(=O)Nc3ccccc32)cc1 (stereo unspecified)	nt	nt	nt	nt	-4%	nt
Cc1oc(-c2ccc(C(=O)NCCC(C)C)cc2)nc1CS(=O)(=O)c1ccccc1	nt	nt	nt	nt	35µM*	nt
CCCNc1ccc(-c2nc(-c3ccncc3)no2)cc1[N+](=O)[O-]	nt	nt	nt	nt	-3%	nt
CCCN(CCC)C(=O)C1CCN(c2ccc(S(=O)(=O)N3CCOCC3)cc2[N+](=O)[O-])CC1	2	5.2µM*	-2%	?	8%	-6
Cc1nc2cc(NC(=O)c3ccc([N+](=O)[O-])s3)ccc2s1	34*	?	-8%	?	-18%	52*
CCNC(=O)COC(=O)c1cc(C)n(-c2ccccc2)c1C	41*	-1%	nt	-5%	5%	62*
